# BLM inh = inhibitors of human Bloom syndrome helicase BLM | Potency, µM (top dose mostly 56.1 µM), usual class: inhibitors | recombinant BLM DNA unwinding, fluorescence dequenching | P54132 | 350,000 compounds, 0.2% hits; further: nearly all actives have a fitted effect of over 35% in size
# RECQ1 inh-1 = blocks DNA unwinding by human RECQ1 | 240,000 compounds, 0.54% hits | Potency, µM (titrated, usually from 57.3 µM), hits mostly inhibitors | RECQ1 DNA unwinding, red fluorescence kinetic read | P46063; further: nearly all actives have a fitted effect of over 30% in size
#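 50 nM RECQ1T1 preincubated 15 min with compound in Tris pH 8.0 buffer with MgCl2, DTT, Tween-20 and 2.5 ug/ml poly(dI-dC); started with 200 nM TAMRA/BHQ-2 forked duplex and 2 mM ATP. Unwinding read as fluorescence (525/598 nm), two reads 2 h apart.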
# WRN helicase inh = inhibitors of human WRN helicase | Potency, µM (series often up to 114 µM), usual class: inhibitors | 360,000 compounds, 0.46% hits | WRN helicase unwinding, fluorescent forked duplex, kinetic | Q14191; further: nearly all actives have a fitted effect of over 55% in size
# Target sequence (Q14191 whole entry, looked up): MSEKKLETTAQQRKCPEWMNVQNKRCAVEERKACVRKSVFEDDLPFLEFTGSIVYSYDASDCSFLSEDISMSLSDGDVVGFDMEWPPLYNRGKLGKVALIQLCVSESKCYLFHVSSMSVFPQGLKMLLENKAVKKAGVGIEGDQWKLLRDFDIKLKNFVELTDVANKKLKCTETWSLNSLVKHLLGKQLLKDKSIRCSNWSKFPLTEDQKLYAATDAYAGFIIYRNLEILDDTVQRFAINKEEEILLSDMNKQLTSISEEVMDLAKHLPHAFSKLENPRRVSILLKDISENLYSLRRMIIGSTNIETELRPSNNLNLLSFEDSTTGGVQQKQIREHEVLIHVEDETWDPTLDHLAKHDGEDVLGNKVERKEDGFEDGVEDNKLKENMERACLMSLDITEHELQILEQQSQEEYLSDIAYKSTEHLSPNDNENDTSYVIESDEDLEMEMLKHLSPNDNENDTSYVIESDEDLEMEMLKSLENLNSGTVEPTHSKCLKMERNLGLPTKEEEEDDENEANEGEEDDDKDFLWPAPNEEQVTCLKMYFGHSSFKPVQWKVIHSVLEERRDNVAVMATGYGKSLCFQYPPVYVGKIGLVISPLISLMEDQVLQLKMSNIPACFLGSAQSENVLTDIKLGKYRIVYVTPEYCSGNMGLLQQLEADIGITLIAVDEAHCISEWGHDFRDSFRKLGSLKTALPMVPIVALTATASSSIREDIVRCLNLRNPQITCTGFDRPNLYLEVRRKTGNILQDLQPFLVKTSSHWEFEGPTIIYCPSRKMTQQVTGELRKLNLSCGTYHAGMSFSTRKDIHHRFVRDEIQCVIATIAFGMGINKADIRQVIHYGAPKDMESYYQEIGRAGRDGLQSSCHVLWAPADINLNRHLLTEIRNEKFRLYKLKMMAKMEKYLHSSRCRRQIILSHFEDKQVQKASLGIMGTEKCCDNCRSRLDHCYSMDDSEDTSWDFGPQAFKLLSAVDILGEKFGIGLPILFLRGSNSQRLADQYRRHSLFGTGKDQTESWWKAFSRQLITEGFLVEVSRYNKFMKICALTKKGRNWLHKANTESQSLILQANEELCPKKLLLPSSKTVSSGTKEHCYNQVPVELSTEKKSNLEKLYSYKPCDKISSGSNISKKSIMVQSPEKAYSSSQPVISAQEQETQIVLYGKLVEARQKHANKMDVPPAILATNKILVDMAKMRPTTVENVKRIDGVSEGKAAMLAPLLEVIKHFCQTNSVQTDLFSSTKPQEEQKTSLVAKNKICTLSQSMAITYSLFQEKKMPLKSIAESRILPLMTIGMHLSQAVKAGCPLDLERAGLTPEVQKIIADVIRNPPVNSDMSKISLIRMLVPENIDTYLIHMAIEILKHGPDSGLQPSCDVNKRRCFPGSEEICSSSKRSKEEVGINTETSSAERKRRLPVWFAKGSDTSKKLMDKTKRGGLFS
#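 Kinetic red-fluorescence monitoring (525/598 nm) tracks WRN helicase activity after 100 nM fluorophore-quencher forked duplex and 2 mM ATP are added to 20 nM enzyme pretreated 15 min at room temperature with compound.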
# TexasRed fluor = counter-screen for TRb-SRC2 inhibitors: fluorescence interference; AID 1479; Potency, µM (top dose mostly 106 µM); TRb/SRC2 Texas Red total fluorescence interference; 280,000 compounds, 0.29% hits; active means well fitted curve in either direction with a large enough effect; inconclusive means small, poorly fitted or top-dose-only effect
#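 Human TRβ ligand-binding domain (0.6 uM) and Texas Red SRC2 peptide (20 nM) in Tris buffer with 1 uM T3 and 5% DMSO were incubated with pinned compound for 5 hr at ambient temperature. Total fluorescence was computed as S + 2P (555/632 nm).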
# TRb SRC2 PPI = TRbeta-SRC2 interaction inhibition; TRbeta-SRC2 peptide binding, fluorescence polarization; receptor liganded with 1 µM T3; P10828; AID 1469; Potency, µM (titrated, usually from 106 µM), usual class: inhibitors; 280,000 compounds, 0.065% hits; further: nearly all actives have a fitted effect of over 50% in size
#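 Fluorescence polarization of 20 nM Texas Red SRC2 peptide (20-aa NR interaction domain) bound to 0.6 uM human TRb ligand-binding domain, with 1 uM T3, after 5 hr at ambient temperature; inhibition seen as decreased polarization.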
# APE1 inh = APE1 (human) endonuclease inhibition; 350,000 compounds, 0.35% hits; recombinant APE1, TAMRA/BHQ-2 abasic DNA cleavage fluorescence; AID 2517; Potency, µM (titrated, usually from 65.8 µM), usual class: inhibitors; P27695; further: nearly all actives have a fitted effect of over 55% in size
#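 Kinetic fluorescence read (525 ex/598 em nm, three reads 60 s apart) of AP-site incision; signal = third minus first read. Enzyme 0.75 nM, dual-labelled THF duplex 50 nM, compound preincubation 15 min RT.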
# RECQ1 conf = confirmation of human RECQ1 helicase inhibitors; shares compounds with RECQ1 inh-1; RECQ1 helicase DNA unwinding, fluorescence; Potency, µM (series often up to 229 µM), most hits filed as inhibitors; 610 compounds, 28% hits; AID 2708; further: nearly all actives have a fitted effect of over 45% in size
# RECQ1 ADP FP = ADP displacement flagged in RECQ1 inhibitor counter-screen | shares compounds with RECQ1 inh-1 | ADP fluorescence polarization displacement counterscreen | Potency, µM (top dose mostly 228 µM), actives largely listed as inhibitors | 530 compounds, 27% hits | AID 2711; further: nearly all actives have a fitted effect of over 45% in size
# RECQ1 inh-2 = confirmation of human RECQ1 helicase inhibitors; shares compounds with RECQ1 inh-1; recombinant RECQ1 DNA unwinding, red fluorescence; Potency, µM (series often up to 119 µM), actives largely listed as inhibitors; 1,100 compounds, 15% hits; further: nearly all actives have a fitted effect of over 50% in size
# Numbers stand for hits; - = inactive; ? = inconclusive; . = not tested or not shown; [ ] = dose if it differs, or a comment. Rows were chosen to be rich in hits. Some 0.91% of all compounds tested hit in one or more screens of this group. Unless noted, the call rests on the fitted dose curve; in most records, active means well fitted curve in the direction sought with a large enough effect; inconclusive means small, poorly fitted or top-dose-only effect, or another doubt; inactive means no such curve, though single readings can be large; an effect the other way counts as inactive or inconclusive.
SMILES,BLM inh,RECQ1 inh-1,WRN helicase inh,TexasRed fluor,TRb SRC2 PPI,APE1 inh,RECQ1 inh-2,others
CCCCn1c(Cl)nc2c1c(=O)n(C)c(=O)n2C,-,?,-,-,-,-,-,
CCOC(=O)C(Oc1ccc2c(-c3ccccc3)cc(=O)oc2c1)c1ccccc1 (stereo unspecified),-,?,-,-,-,-,-,
Cc1c(N2C(=O)CS/C2=N\N=C\c2ccccc2O)c(=O)n(-c2ccccc2)n1C,-,-,-,-,-,-,.,RECQ1 conf=-;RECQ1 ADP FP=-
CCCSC1=N/C(=C\c2ccc([N+](=O)[O-])o2)C(=O)S1,-,13µM,22µM,?,-,22µM,?,RECQ1 conf=-
O=C1NC(=Nc2ccc3ccccc3c2)S/C1=C/c1ccco1,18µM,?,-[11.6 µM],-,-,?,?,
Cc1cc(C(=O)O)ccc1N/C=C1\CCCC(C)C1=O (stereo unspecified),-,-,-,-,-,-,.,
O=C(Nc1ccncc1)c1ccc(NS(=O)(=O)c2ccc3[nH]c(=O)[nH]c3c2)cc1,-,.,-,.,.,-,.,
Cc1ccc(S(=O)(=O)N2CCC(C(=O)NCCN3CCCCCC3)CC2)cc1,-,?,-,-,-,-,-,
Cc1cc(/C=C\c2nc(O)c([N+](=O)[O-])c(=O)[nH]2)c(C)n1-c1ccccc1,-,25µM,?,-,-,?,?,
O=C(O)CCC(=O)Nc1nc2nc(-c3ccccc3)cc(-c3ccccc3)n2n1,-,-,-,-,-,-,.,RECQ1 conf=35µM;RECQ1 ADP FP=?
CCOC(=O)c1cccc(NC(=O)c2cc3c(=O)n(Cc4cccnc4)ccc3nc2C)c1,-,.,.,-,-,.,.,
COc1ccc(CCNC(=O)c2ccc(-n3c(C)cc4c3CCC(C)C4)cc2)cc1OC (stereo unspecified),-,.,.,-,-,.,.,
N#C/C(=C\c1ccc(N2CCOCC2)o1)c1ccccc1,-,-,-,?,-,-,.,
COc1ccc2c(c1)CC/C(=C\c1ccc(OC)c(Cn3nc(C)cc3C)c1)C2=O,-,35µM,?,-,-,-,?,
COc1ccc2c(c1)nc(CN1CCN(CCO)CC1)n2C,-,.,-,.,.,-,.,
Cc1cccc(N=C2NC(=O)/C(=C/C=C/c3ccco3)S2)c1,?,35µM,?,-,-,?,?,
Cn1c(C(=O)O)c(CC(=O)NCC2COc3ccccc3O2)c2ccccc21 (stereo unspecified),-,-,-,-,-,-,.,RECQ1 conf=-;RECQ1 ADP FP=-
c1ccc(-c2nnnn2-c2ccccc2)cc1,-,.,-,.,.,-,.,
N#CCCCS(=O)(=O)c1nnnn1-c1ccc(F)cc1Br,-,-,.,-,-,-,.,
COc1ccc(N=C2NC(=O)/C(=C\C=C\c3ccco3)S2)cc1,18µM,?,22µM,-,-,?,?,
Nc1cc(=O)[nH]c(SCC(=O)Nc2ccc3c(c2)CCC3)n1,-,?,-,-,-,?,-,
O=C(O)c1ccc(Cl)c(NC(=O)C2CCCN2S(=O)(=O)c2cccc3nsnc23)c1 (stereo unspecified),-,-,-,-,-,-,.,RECQ1 conf=-;RECQ1 ADP FP=-
O=C1C=CC2=C3c4cc(O)c(O)cc4C[C@]3(O)COC2=C1,-,11µM,.,-,-,10µM,.,RECQ1 conf=112µM;RECQ1 ADP FP=6.3µM
Nc1cc(=O)[nH]c(SCC(=O)Nc2ccc(F)c(Cl)c2)n1,-,-,-,-,-,-,.,
Cc1cc(/C=C2\SC(=S)NC2=O)c(C)n1C,-,0.32µM,?,-,-,-,.,RECQ1 conf=45µM;RECQ1 ADP FP=10µM
SMILES,BLM inh,RECQ1 inh-1,WRN helicase inh,TexasRed fluor,TRb SRC2 PPI,APE1 inh,RECQ1 inh-2,others
CCn1c(CSc2nnc(-c3ccncc3)n2CCOC)nc2cc(C(=O)O)ccc21,-,22µM,?,50µM[fluorescent],13µM,-,-,RECQ1 conf=56µM;RECQ1 ADP FP=4.5µM
Cc1cc(C(F)(F)F)n2[nH]c(=O)c(N=Nc3ccccc3)c2n1,-,10µM,-[11.6 µM],-,-,-,.,RECQ1 conf=-;RECQ1 ADP FP=-
CC(C)OCCCn1c(=O)c2ccccc2n2c(-c3ccccc3)nnc12,-,.,.,-,-,.,.,
CN=C(N)NCC1CCOC1 (stereo unspecified),.,.,.,-,-,.,.,
O=C1CC(=O)CC(c2ccccc2Cl)C1,-,?,-,-,-,-,-,
O=C(N=c1ccn(-c2nc3ccccc3nc2NS(=O)(=O)c2ccc(Cl)cc2)cc1)c1cccs1,-,?,-,-,-,-,-,
COC(OC)(C(=O)c1ccccc1)c1ccccc1,.,.,.,-,-,.,.,
Cn1c(=O)[nH]c(=O)n(C2CCCCC2)c1=O,.,.,.,-,-,.,.,
COCCn1c(=O)[nH]c2cc(C(=O)Nc3nnc(C)s3)ccc21,-,.,-,.,.,-,.,
CC(C)C(C(=O)O)N1C(=O)/C(=C/c2cccn2C)SC1=S (stereo unspecified),-,-,-,-,-,-,.,
CCC(C(=O)Nc1ccccc1OC)n1c(C(=O)OC)cc2ccsc21 (stereo unspecified),-,1.4µM,-,-,-,-,-,RECQ1 conf=?;RECQ1 ADP FP=-

# Source: PubChem (National Center for Advancing Translational Sciences (NCATS))
